# Experimental data as given in PubChem BioAssay.
# Unmarked numbers belong to inactive results. Active and inactive are the calls of the source.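 How the source made its calls, unless noted: active means mean inhibition over 43.08%, the solvent-only control mean plus 3 SD; inactive means the rest.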
# Columns and labels:
# [1] = target: Nuclear receptor coactivator 3 (Homo sapiens) (UniProt Q9Y6Q9); assay: SRC3 coactivator transcriptional activity inhibitors, confirmation, cell-based, luminescence, quadruplicate (AID 588792); settings: HEK293 GAL4-SRC3 luciferase reporter, at 3.6 µM, active compounds read high;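 further: 0% = DMSO treated cells and 100% = gossypol at 36 µM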
# Sequence of Nuclear receptor coactivator 3 (Homo sapiens) (Q9Y6Q9 whole entry, looked up, the tested form may be a part): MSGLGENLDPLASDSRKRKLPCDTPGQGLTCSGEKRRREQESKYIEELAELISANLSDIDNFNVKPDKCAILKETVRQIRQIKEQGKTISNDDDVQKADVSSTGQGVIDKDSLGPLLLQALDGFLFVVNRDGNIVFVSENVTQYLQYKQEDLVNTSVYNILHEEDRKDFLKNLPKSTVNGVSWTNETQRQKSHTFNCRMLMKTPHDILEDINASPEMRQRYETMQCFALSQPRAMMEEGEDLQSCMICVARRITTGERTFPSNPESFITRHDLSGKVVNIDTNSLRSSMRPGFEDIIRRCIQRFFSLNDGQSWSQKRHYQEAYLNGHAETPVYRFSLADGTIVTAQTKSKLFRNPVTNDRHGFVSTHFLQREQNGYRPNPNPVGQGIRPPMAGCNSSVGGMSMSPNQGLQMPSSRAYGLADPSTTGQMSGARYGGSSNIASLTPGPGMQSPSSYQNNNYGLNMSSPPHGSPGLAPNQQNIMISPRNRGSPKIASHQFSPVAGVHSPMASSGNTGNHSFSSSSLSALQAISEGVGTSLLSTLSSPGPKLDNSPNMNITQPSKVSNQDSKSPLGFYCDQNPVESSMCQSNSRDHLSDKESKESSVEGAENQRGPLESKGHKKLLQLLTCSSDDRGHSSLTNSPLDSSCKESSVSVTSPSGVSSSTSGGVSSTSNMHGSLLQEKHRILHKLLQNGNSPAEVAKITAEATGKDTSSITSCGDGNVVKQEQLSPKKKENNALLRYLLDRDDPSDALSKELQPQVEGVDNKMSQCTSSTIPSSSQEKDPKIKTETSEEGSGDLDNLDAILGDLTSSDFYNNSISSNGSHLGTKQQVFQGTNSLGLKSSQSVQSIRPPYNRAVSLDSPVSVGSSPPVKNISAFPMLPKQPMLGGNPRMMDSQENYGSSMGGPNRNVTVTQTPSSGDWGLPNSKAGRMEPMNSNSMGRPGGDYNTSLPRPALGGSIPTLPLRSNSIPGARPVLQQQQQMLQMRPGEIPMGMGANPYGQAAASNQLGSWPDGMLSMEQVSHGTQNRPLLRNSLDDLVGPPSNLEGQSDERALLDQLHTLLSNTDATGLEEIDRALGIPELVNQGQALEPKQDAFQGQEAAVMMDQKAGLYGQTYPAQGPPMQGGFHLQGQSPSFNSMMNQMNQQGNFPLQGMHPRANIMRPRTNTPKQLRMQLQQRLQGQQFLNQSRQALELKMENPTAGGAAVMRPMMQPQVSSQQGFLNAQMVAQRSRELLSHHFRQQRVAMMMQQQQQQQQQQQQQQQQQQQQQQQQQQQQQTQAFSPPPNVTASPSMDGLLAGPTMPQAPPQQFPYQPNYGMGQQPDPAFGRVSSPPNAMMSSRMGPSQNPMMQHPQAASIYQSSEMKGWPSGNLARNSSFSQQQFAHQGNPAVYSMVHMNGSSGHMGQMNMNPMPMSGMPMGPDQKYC
# [2] = test system: transactivating tegument protein VP16 (Human herpesvirus 1), Gal4-VP16 luciferase reporter; assay: VP16 transactivation inhibitors, counter-screen for SRC3 inhibitor project, cell-based, luminescence, high throughput (AID 588794; in the data active means inhibition above about 30%); settings: mammalian cells, VP16-driven luciferase reporter luminescence; at 3.6 µM; active compounds read high
# [3] = target: Nuclear receptor coactivator 1 (Homo sapiens) (UniProt Q15788); assay: SRC1 coactivator transcriptional activity inhibitors, confirmation, cell-based, luminescence, quadruplicate (AID 588820;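 active means mean inhibition above 46.68%, the untreated control wells mean plus 3 SD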;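 further: 0% = DMSO wells and 100% = gossypol 36 µM treated wells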); settings: HEK293 GAL4-SRC1 luciferase reporter, at 3.6 µM, active compounds read high
# Sequence of Nuclear receptor coactivator 1 (Homo sapiens) (Q15788 whole entry, looked up, the tested form may be a part): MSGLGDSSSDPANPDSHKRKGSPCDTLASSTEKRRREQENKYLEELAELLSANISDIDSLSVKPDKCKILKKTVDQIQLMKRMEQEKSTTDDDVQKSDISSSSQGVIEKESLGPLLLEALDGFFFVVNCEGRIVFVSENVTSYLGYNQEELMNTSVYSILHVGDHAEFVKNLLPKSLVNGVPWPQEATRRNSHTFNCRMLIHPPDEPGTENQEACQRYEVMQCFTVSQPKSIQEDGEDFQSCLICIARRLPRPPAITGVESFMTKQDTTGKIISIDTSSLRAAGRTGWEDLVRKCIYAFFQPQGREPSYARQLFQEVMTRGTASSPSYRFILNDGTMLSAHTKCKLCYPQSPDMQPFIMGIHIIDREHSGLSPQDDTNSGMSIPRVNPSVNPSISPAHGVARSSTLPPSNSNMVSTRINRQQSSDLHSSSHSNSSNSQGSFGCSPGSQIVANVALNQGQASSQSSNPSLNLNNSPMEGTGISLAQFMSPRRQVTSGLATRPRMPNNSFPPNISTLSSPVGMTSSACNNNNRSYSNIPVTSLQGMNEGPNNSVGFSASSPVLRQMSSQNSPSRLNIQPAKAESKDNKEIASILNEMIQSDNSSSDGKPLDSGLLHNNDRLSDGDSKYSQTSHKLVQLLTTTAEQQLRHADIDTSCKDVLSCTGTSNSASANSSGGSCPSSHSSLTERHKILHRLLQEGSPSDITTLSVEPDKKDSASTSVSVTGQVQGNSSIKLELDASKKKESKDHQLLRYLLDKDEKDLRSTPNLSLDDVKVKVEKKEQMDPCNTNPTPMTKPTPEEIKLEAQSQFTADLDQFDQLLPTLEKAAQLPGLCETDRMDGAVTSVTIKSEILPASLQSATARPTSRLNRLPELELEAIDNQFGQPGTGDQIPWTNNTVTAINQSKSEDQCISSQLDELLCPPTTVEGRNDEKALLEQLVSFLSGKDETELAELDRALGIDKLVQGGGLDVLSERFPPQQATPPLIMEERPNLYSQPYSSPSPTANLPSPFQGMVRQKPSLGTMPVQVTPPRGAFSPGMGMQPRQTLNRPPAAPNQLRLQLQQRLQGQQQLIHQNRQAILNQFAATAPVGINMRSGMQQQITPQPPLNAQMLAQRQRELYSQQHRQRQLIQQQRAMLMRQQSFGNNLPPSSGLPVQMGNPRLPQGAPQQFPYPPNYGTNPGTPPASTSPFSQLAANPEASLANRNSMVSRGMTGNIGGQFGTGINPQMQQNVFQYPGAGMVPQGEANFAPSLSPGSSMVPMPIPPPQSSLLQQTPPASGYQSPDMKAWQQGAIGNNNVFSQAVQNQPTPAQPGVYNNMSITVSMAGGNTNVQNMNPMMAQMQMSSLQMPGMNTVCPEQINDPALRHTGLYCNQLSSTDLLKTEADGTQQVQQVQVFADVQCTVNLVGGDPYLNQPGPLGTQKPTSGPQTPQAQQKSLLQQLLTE
# [4] = VP16 transactivation inhibitors, counter-screen for SRC1 inhibitor project, cell-based, luminescence, high throughput (AID 588824; in the data active means inhibition above about 25%); settings: cell-based VP16 transactivation luciferase luminescence; at 3.6 µM; active compounds read high
# [5] = test system: transactivating tegument protein VP16 (Human herpesvirus 1); assay: VP16 transactivation reporter inhibitors, counter-screen for SRC2 inhibitor project, cell-based, luminescence, single concentration (AID 652007; in the data active means inhibition above about 36%); settings: cell-based VP16 transactivation luciferase reporter, at 8.9 µM, active compounds read high
# [6] = target: Nuclear receptor coactivator 2 (Homo sapiens) (UniProt Q15596); assay: SRC2 coactivator transcriptional activity inhibitors, confirmation, cell-based, luminescence, HEK293, triplicate (AID 652008;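 active means mean inhibition above 46.5%, the solvent-only control mean plus 3 SD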;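 further: 0% = DMSO-treated cells and 100% = Gossypol at 36 µM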); settings: HEK293 GAL4-SRC2 luciferase reporter, at 8.9 µM, active compounds read high
# Sequence of Nuclear receptor coactivator 2 (Homo sapiens) (Q15596 whole entry, looked up, the tested form may be a part): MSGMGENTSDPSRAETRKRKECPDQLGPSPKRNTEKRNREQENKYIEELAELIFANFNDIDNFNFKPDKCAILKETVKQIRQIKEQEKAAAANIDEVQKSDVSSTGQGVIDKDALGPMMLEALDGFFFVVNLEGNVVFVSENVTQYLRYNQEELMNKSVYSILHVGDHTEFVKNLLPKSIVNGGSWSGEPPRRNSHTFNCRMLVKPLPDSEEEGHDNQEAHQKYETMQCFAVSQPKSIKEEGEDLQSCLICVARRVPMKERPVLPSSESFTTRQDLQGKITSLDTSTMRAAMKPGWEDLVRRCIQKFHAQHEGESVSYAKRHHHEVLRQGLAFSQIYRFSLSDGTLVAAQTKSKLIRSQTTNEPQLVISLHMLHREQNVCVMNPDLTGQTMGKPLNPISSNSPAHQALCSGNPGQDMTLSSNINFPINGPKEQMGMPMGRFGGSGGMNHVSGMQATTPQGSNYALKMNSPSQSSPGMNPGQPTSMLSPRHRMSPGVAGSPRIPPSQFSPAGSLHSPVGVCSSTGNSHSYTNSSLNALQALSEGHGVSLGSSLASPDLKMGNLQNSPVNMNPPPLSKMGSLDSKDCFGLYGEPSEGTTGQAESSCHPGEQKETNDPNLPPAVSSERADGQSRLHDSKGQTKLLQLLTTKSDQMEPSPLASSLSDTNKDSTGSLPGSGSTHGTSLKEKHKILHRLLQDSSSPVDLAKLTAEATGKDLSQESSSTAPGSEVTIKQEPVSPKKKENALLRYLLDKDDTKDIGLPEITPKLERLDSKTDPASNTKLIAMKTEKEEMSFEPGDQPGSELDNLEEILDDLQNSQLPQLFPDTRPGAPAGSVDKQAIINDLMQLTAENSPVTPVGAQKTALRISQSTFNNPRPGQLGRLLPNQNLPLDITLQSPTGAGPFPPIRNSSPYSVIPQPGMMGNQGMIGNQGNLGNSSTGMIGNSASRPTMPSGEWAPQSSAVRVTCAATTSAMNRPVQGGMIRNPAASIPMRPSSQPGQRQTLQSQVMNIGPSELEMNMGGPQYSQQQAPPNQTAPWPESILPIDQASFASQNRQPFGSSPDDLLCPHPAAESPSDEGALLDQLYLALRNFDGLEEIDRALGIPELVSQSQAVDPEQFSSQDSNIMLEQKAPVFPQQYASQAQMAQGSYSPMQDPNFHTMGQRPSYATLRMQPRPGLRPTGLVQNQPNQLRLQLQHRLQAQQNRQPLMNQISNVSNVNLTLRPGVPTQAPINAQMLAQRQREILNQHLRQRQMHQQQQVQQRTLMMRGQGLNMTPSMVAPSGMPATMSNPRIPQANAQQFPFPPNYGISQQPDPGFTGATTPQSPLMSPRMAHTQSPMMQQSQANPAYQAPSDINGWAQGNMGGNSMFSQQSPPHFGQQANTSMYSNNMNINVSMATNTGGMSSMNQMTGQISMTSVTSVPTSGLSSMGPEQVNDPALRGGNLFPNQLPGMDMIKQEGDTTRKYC
Compound,inhibition [1],inhibition [2],inhibition [3],inhibition [4],inhibition [5],inhibition [6]
C/C(=N\Nc1ncnc2sc(C)c(C)c12)c1ccccn1,63.2% (active),70.1% (active),18.5%,50.4% (active),-48.8%,1.02%
Cc1ccc(S(=O)(=O)c2ccc([N+](=O)[O-])cn2)cc1,25.7%,-18.7%,-25.7%,-32.7%,13%,23.4%
COc1ccc(-c2cn[nH]c2-c2ccc(O)cc2O)cc1,67.1% (active),46.2% (active),53.9% (active),37.3% (active),-0.83%,50% (active)
O=c1cc(-c2ccccc2Cl)oc2c([N+](=O)[O-])c(O)cc(O)c12,61.5% (active),44.4% (active),51.9% (active),37% (active),4.67%,52.9% (active)
COc1cc2ccccc2ccc1=NO,60.1% (active),38% (active),56.5% (active),32.9% (active),19.7%,59.6% (active)
COCCn1c(C)cc(C(=O)COC(=O)c2cccc(O)c2)c1C,2.54%,0.92%,-62.8%,-32.7%,37.3% (active),51.1% (active)
CC(=C/c1ccccc1)/C=N/n1c(-c2ccncc2)n[nH]c1=S,71.2% (active),45.2% (active),66.1% (active),51.6% (active),6.14%,45%
COc1ccc(CC(=O)Nc2cccc(-c3nnc(-c4ccccc4)o3)c2)cc1OC,10.5%,32.9% (active),-12.5%,41.1% (active),27.1%,68.5% (active)
c1ccc2c(-c3ccc4nncn4c3)cncc2c1,79% (active),54.1% (active),65.9% (active),56.4% (active),-5.43%,46.3%
CS(=O)(=O)N(CCC#N)Cc1ccc(/C=C2\C(=O)Nc3ccccc32)o1,55.2% (active),37.4% (active),52.9% (active),29.3% (active),4.75%,11.8%
CC(C)(C)OC(=O)NCCCCCNC(=O)c1nc[nH]c1C(=O)NCCCCCNC(=O)OC(C)(C)C,5.02%,13.7%,-20%,35.1% (active),24.2%,34.1%
CC(=O)c1sc(NC(=O)C2(F)C(F)(F)C(F)(F)C(F)(F)C(F)(F)C2(F)F)nc1C,66.5% (active),79% (active),60.4% (active),84.5% (active),4.16%,23.9%
Cc1c(CC(=O)NCCCC(=O)O)c(=O)oc2cc3c(cc12)CCC(C)(C)O3,35.8%,17.2%,15.6%,15.5%,58.8% (active),60.9% (active)
CC1=C(C(=O)OCc2ccc3c(c2)OCO3)C(c2cccc([N+](=O)[O-])c2)NC(=O)N1 (configuration not stated),64.6% (active),42.2% (active),65.7% (active),37.3% (active),-0.72%,51.9% (active)
COc1ccc(Nc2ccnc3ccccc23)cc1,41.8%,30.3% (active),52.8% (active),26.4% (active),-20.9%,30%
Cc1[nH]nc2ncc(C(=O)c3ccccc3O)cc12,73.3% (active),43.9% (active),68.7% (active),48.9% (active),-2.08%,50.4% (active)
O=C1C=CC(=C(c2ccc(O)cc2)c2ccc(O)cc2)C=C1,71.2% (active),47.5% (active),54% (active),46.8% (active),26.8%,27.1%
COc1ccc(-c2cn[nH]c2-c2ccc(OC)cc2O)cc1,54.6% (active),26.5%,46.3%,29.9% (active),2.11%,25.8%
CC1=C(C(=O)OCc2ccc3c(c2)OCO3)C(c2ccc(O)c([N+](=O)[O-])c2)NC(=O)N1 (configuration not stated),60% (active),37.2% (active),58.6% (active),35.7% (active),20.7%,33.6%
OCCCNc1ncnc2scc(-c3ccc(Cl)cc3)c12,62.6% (active),47.1% (active),62.6% (active),39.2% (active),5.28%,46.5% (active)
Cc1cc(/C=N/Nc2ncnc(N)c2[N+](=O)[O-])c(C)n1-c1ccccc1,26%,12.4%,-28.1%,-10.1%,23.9%,61.2% (active)

Compound,inhibition [1],inhibition [2],inhibition [3],inhibition [4],inhibition [5],inhibition [6]
O=C(CCCc1nc(-c2ccccc2Cl)no1)NC1CCCC1,36.4%,-6.22%,22.9%,-0.83%,26.2%,92.2% (active)
Cc1nn(C(C)(C)C)c(C)c1/C=N/OC(=O)Nc1ccc(Cl)c(Cl)c1,20.2%,16.6%,25.3%,12%,63% (active),82% (active)
O=C1NC(=S)N/C1=C\c1cccnc1,49.2% (active),36.6% (active),52.9% (active),33.3% (active),0.14%,44%
O=C1NC(=S)N/C1=C/c1cccnc1,39.1%,32% (active),44.9%,31.8% (active),-3.45%,43.8%
COc1ccc(/C=C2\SC(=S)N(CCCC(=O)N3CCCCC3CCO)C2=O)cc1 (configuration not stated),20.9%,17.1%,4.91%,13.6%,61% (active),65.9% (active)
COCCn1c(C)cc(C(=O)COc2ccc(C)nc2[N+](=O)[O-])c1C,24.8%,1.88%,12.1%,-5.22%,23.8%,59.5% (active)
CC(C)(CO)CNc1ccn2nccc2n1,49.3% (active),35.4% (active),67.4% (active),41% (active),-7.15%,27.5%
CN(C)C=Nc1ncc2c3ccccc3n(CCN(C)C)c2c1C#N,48.6% (active),29.9% (active),48.9% (active),33.2% (active),-1.55%,9.25%
O=C(CCl)NC(Cc1ccccc1)c1ccccc1 (configuration not stated),52.5% (active),14.2%,24.6%,6.41%,32.8%,47.5% (active)
Cn1c(/C=C/c2cccc([N+](=O)[O-])c2)c([N+](=O)[O-])c(=O)n(C)c1=O,37.6%,41.4% (active),32.5%,40.8% (active),7.43%,25.7%
COc1cccc(N(C(=O)CCl)C(C(=O)NCCc2ccccc2)c2cccs2)c1 (configuration not stated),60.3% (active),36% (active),24.3%,34% (active),27.8%,63.3% (active)
COCCNc1nc(Oc2cncc(Cl)c2)c2sccc2n1,42.1%,29.7% (active),44.3%,32.8% (active),16.6%,45.5%
Clc1ccccc1C1=Nn2c(nnc2-c2ccncc2)SC1,78.3% (active),52.6% (active),73.9% (active),55.2% (active),7.16%,46%
Oc1ccc(Nc2ncnc3scc(-c4ccccc4)c23)cc1,38.6%,35.8% (active),41%,31.3% (active),-10.2%,57.6% (active)
COC(=O)c1cccc2c1-c1ccccc1/C2=N/O,50.9% (active),24.4%,34.5%,25.2%,21.1%,42.4%
CCCC(=O)NC(c1ccc(Cl)cc1Cl)c1ccc2cccnc2c1O (configuration not stated),34.5%,28.6%,45.7%,48% (active),0.83%,17.2%
COC(=O)CCNc1ccc2c(c1)OCCO2,7.16%,-2.66%,-12.2%,-15.9%,-9.29%,39.5%
O=C(CCCN1C(=O)/C(=C/c2ccccc2Cl)SC1=S)NNC(=O)c1ccc(Cl)cc1Cl,55% (active),32.6% (active),37.1%,33% (active),76.7% (active),92.4% (active)
CCOc1ccc(Nc2ncnc3ccc([N+](=O)[O-])cc23)cc1,70% (active),43.6% (active),65.8% (active),53.7% (active),-19.7%,47.4% (active)
CC1=C(C(=O)OCc2ccc3c(c2)OCO3)C(c2ccc(Cl)cc2)NC(=O)N1 (configuration not stated),86% (active),74.7% (active),69.2% (active),74.8% (active),29.9%,46.3%
Cc1c(C(C)NC(=O)c2cc(COc3cccc4cnccc34)on2)cnn1C (configuration not stated),32.4%,40.4% (active),38.3%,33.8% (active),7.45%,46.9% (active)
